Assay results reported in PubChem BioAssay.

experiment: yeast transport mutant growth inhibition pilot in 384-well plates, post-Golgi transport modulator project (AID 636; in the data active = inhibition above about 31%); settings: absorbance 615 nm, about 18 h, stronger effect = higher value

inhibition, inactive:
O=C(Cn1nnc(-c2cccc(C(F)(F)F)c2)n1)NC(=O)NCc1ccco1 -1.05%
Cc1cccc(NS(=O)(=O)c2cc(C(=O)OCC(=O)Nc3cc(C)on3)ccc2C)c1 -2.8%
O=C(O)c1c(Cl)c(Cl)c(Cl)c(Cl)c1C(=O)N1CCOCC1 -5.97%
CCN1CCCC1CNC(=O)CS(=O)(=O)Cc1nc(-c2ccccc2C)oc1C (stereo not given) -3.6%
Cc1ccc(OCC(O)Cn2c(=N)n(CCN3CCCCC3)c3ccccc32)cc1 (stereo not given) -4%
O=C1c2ccccc2CN1CCNS(=O)(=O)c1ccc(Cl)cc1 -7.87%
COC(=O)C1CCN(C(=O)c2sc3nc(-c4ccc(F)cc4)cn3c2C)CC1 -1.07%
CCCCc1cc(=O)oc2cc(C)cc(OC(C)C(=O)O)c12 (stereo not given) -2.3%
COc1cccc(OC)c1OCCN1CCN(C(=O)c2ccco2)CC1 -6.85%
CC(C)NC(=O)CSCc1ccccc1Cl -3.33%
CC(=O)N1CCN(c2ccc(N=Cc3c(O)n(Cc4ccccc4)c(=O)[nH]c3=O)cc2)CC1 -0.91%
CCC1=C(C(=O)OC)C(c2cc(OC)ccc2OC)C(C#N)=C(N)O1 (stereo not given) -6.67%
CCCCCn1c(CN2CCN(C(=O)OCC)CC2)nc2c1c(=O)[nH]c(=O)n2C -0.67%
Cc1ccc(N2CCN(C(=S)c3ccc(N(C)C)cc3)CC2)cc1 -3.92%
COc1ccccc1NC(=O)N1CCCC1C(=O)NC1CCCCC1 (stereo not given) -9.32%
CCOc1ccc(OCC)c(NC(=O)CN2CCN(C(=O)c3ccco3)CC2)c1 4.81%
C=CCN(C(=O)CNC(=O)c1ccco1)C(C(=O)NC1CCCCC1)c1ccccc1F (stereo not given) -2.43%
Cc1ccc2cc(CN(CC3CCCO3)S(=O)(=O)c3ccc4c(c3)OCCO4)c(=O)[nH]c2c1C (stereo not given) -5.07%
COc1cc(OC)cc(-n2nnnc2SCC(=O)N2CCCC2)c1 -2.11%
O=C(CSc1nnc(Cn2nnc(-c3ccccc3)n2)n1-c1ccccc1)Nc1ccc(F)cc1 -1.45%
O=C(NC1CCCC1)c1ccc(S(=O)(=O)N2CCCC2)cc1 -1.08%
C=CCSc1nnc(-c2ccccc2NC(C)=O)c(=O)[nH]1 -3.03%
COc1ccc(C2C(=O)N(C3CCCCC3)CC(=O)N2Cc2ccco2)cc1 (stereo not given) -6.67%
COc1ccc(-c2cc(O)cc(O)c2)cc1 -8.24%
Cc1cccc(NC(=O)CCN2CCN(C/C=C/c3ccccc3)CC2)c1 -2.53%
CCCn1c2ccccc2c2nnc(SCC(=O)OCC)nc21 -0.66%
COc1cccc(C2C(C(=O)c3cc4ccccc4o3)=C(O)C(=O)N2CCN(C)C)c1OC (stereo not given) -3.87%
O=C(COc1ccc(F)cc1Br)N1CCc2ccccc21 -1.43%
S=C(c1ccc(-c2cc(Cl)ccc2Cl)o1)N1CCOCC1 -0.4%
O=C(NCN1CCCCC1)c1cnccn1 -2.47%
O=C(CSc1nnc(-c2ccco2)c(-c2ccco2)n1)Nc1ccccc1 2.63%
CCC1(c2ccc(F)cc2)NC(=O)N(CC(=O)c2ccc[nH]2)C1=O (stereo not given) -2.08%
CCN1CCN(C(=O)c2ccc3c(=O)n(C4CCCC4)c(=S)[nH]c3c2)CC1 7.37%
N#CC1=C(N)SC(N)=C(C#N)C1CCc1ccccc1 -2.11%
O=C(NCc1ccc2c(c1)OCO2)C1CCCN(S(=O)(=O)c2cccnc2)C1 (stereo not given) 0.38%
Cc1cccc(-c2noc(CCC(=O)Nc3ccccc3)n2)c1 -7.3%
Nc1ncnc(Nc2ccccc2C(F)(F)F)n1 5.19%
CCNc1nc(N2CCCCC2)nc(-n2nnc(C(=O)OCC)c2C)n1 -6.45%
Cc1ccc(S(=O)(=O)N2CCCC(C(=O)NC3=NCCS3)C2)cc1 (stereo not given) -6.67%
O=C1C(C=NCCCn2ccnc2)=C(O)c2ccccc21 -5.14%

experiment: growth suppression of yeast trafficking mutant, preliminary HTS, modulators of trafficking downstream of Golgi apparatus project, 1536-format plate, OD 615 nm (AID 637); settings: yeast transport mutant growth, absorbance 615 nm, 18 h; stronger effect = higher value

inhibition, inactive:
O=C(Cn1nnc(-c2cccc(C(F)(F)F)c2)n1)NC(=O)NCc1ccco1 -1.82%
Cc1cccc(NS(=O)(=O)c2cc(C(=O)OCC(=O)Nc3cc(C)on3)ccc2C)c1 -2.26%
O=C(O)c1c(Cl)c(Cl)c(Cl)c(Cl)c1C(=O)N1CCOCC1 0.16%
CCN1CCCC1CNC(=O)CS(=O)(=O)Cc1nc(-c2ccccc2C)oc1C (stereo not given) 1.64%
Cc1ccc(OCC(O)Cn2c(=N)n(CCN3CCCCC3)c3ccccc32)cc1 (stereo not given) -0.33%
O=C1c2ccccc2CN1CCNS(=O)(=O)c1ccc(Cl)cc1 -0.63%
COC(=O)C1CCN(C(=O)c2sc3nc(-c4ccc(F)cc4)cn3c2C)CC1 0.81%
CCCCc1cc(=O)oc2cc(C)cc(OC(C)C(=O)O)c12 (stereo not given) -7.17%
COc1cccc(OC)c1OCCN1CCN(C(=O)c2ccco2)CC1 -4.92%
CC(C)NC(=O)CSCc1ccccc1Cl 0.97%
CC(=O)N1CCN(c2ccc(N=Cc3c(O)n(Cc4ccccc4)c(=O)[nH]c3=O)cc2)CC1 0.95%
CCC1=C(C(=O)OC)C(c2cc(OC)ccc2OC)C(C#N)=C(N)O1 (stereo not given) -0.98%
CCCCCn1c(CN2CCN(C(=O)OCC)CC2)nc2c1c(=O)[nH]c(=O)n2C 0.16%
Cc1ccc(N2CCN(C(=S)c3ccc(N(C)C)cc3)CC2)cc1 -6.19%
COc1ccccc1NC(=O)N1CCCC1C(=O)NC1CCCCC1 (stereo not given) -2.5%
CCOc1ccc(OCC)c(NC(=O)CN2CCN(C(=O)c3ccco3)CC2)c1 -7.3%
C=CCN(C(=O)CNC(=O)c1ccco1)C(C(=O)NC1CCCCC1)c1ccccc1F (stereo not given) 1.27%
Cc1ccc2cc(CN(CC3CCCO3)S(=O)(=O)c3ccc4c(c3)OCCO4)c(=O)[nH]c2c1C (stereo not given) -6.03%
COc1cc(OC)cc(-n2nnnc2SCC(=O)N2CCCC2)c1 0.36%
O=C(CSc1nnc(Cn2nnc(-c3ccccc3)n2)n1-c1ccccc1)Nc1ccc(F)cc1 13.4%
O=C(NC1CCCC1)c1ccc(S(=O)(=O)N2CCCC2)cc1 0.83%
C=CCSc1nnc(-c2ccccc2NC(C)=O)c(=O)[nH]1 -0.36%
COc1ccc(C2C(=O)N(C3CCCCC3)CC(=O)N2Cc2ccco2)cc1 (stereo not given) 1.45%
COc1ccc(-c2cc(O)cc(O)c2)cc1 4.26%
Cc1cccc(NC(=O)CCN2CCN(C/C=C/c3ccccc3)CC2)c1 3.23%
CCCn1c2ccccc2c2nnc(SCC(=O)OCC)nc21 3.64%
COc1cccc(C2C(C(=O)c3cc4ccccc4o3)=C(O)C(=O)N2CCN(C)C)c1OC (stereo not given) 11.3%
O=C(COc1ccc(F)cc1Br)N1CCc2ccccc21 -0.33%
S=C(c1ccc(-c2cc(Cl)ccc2Cl)o1)N1CCOCC1 5.16%
O=C(NCN1CCCCC1)c1cnccn1 -1.15%
O=C(CSc1nnc(-c2ccco2)c(-c2ccco2)n1)Nc1ccccc1 9.03%
CCC1(c2ccc(F)cc2)NC(=O)N(CC(=O)c2ccc[nH]2)C1=O (stereo not given) -4.83%
CCN1CCN(C(=O)c2ccc3c(=O)n(C4CCCC4)c(=S)[nH]c3c2)CC1 19.5%
N#CC1=C(N)SC(N)=C(C#N)C1CCc1ccccc1 -0.36%
O=C(NCc1ccc2c(c1)OCO2)C1CCCN(S(=O)(=O)c2cccnc2)C1 (stereo not given) -6.5%
Cc1cccc(-c2noc(CCC(=O)Nc3ccccc3)n2)c1 -11.2%
Nc1ncnc(Nc2ccccc2C(F)(F)F)n1 -11.2%
CCNc1nc(N2CCCCC2)nc(-n2nnc(C(=O)OCC)c2C)n1 4.75%
Cc1ccc(S(=O)(=O)N2CCCC(C(=O)NC3=NCCS3)C2)cc1 (stereo not given) 2.62%
O=C1C(C=NCCCn2ccnc2)=C(O)c2ccccc21 -1.75%
